Assay results published in the supplement of paper PMC11732987, “Enantioselective OTUD7B fragment discovery through chemoproteomics screening and high-throughput optimisation” (Communications Chemistry, 2025).
Values without a mark were called inactive.

Assays:
Assay in all cases: log2 ratio of Biotin-Ahx-Ub-VS probe labelling (fragment/DMSO); higher = less target engagement (more negative = stronger competition), active = hit call of the paper (q ≤ 0.05, log2 ratio ≤ -1)
Details in all cases: compound concentration: 200 uM; treatment time: 3 h
ALG13 = target: T1, ALG13 (UniProt Q9NP73)
T1 sequence (whole entry): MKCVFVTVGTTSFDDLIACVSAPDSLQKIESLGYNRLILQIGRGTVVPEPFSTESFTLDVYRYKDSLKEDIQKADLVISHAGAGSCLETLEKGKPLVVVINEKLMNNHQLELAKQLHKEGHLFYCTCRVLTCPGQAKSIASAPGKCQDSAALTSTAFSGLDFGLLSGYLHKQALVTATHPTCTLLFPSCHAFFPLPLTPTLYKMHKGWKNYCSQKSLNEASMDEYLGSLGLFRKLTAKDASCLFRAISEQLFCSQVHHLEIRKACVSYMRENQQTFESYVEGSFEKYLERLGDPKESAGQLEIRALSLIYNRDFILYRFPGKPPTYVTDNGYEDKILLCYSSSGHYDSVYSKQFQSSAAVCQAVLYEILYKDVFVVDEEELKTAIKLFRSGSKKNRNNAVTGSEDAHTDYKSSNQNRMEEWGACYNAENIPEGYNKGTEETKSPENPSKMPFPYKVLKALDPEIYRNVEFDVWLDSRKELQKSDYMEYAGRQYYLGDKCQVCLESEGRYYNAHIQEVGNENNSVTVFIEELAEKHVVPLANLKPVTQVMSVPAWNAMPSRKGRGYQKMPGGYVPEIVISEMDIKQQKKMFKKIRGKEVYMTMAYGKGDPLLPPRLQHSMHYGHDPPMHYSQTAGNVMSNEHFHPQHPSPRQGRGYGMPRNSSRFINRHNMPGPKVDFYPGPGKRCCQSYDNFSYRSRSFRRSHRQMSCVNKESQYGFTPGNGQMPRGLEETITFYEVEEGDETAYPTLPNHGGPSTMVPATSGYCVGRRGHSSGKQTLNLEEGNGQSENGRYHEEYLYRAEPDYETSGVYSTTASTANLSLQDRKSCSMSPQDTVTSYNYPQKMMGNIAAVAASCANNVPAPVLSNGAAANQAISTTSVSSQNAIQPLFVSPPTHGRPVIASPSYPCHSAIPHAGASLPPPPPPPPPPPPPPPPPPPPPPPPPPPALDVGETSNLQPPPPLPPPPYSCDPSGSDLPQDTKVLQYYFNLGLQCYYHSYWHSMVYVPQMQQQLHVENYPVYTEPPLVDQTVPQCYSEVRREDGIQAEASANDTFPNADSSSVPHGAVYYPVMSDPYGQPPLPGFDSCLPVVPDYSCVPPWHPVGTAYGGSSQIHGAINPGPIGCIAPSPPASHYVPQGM
How it was run: (§1)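 Lysate from HEK293T cells, 495 µg per sample in Tris/CHAPS/IGEPAL buffer with protease inhibitors, was treated for 3 h in triplicate with fragment at 200 µM or vehicle. Biotin-Ahx-Ub-VS was next added at 0.5 µM final for 1 h. The labelled DUBs were enriched with NeutrAvidin, digested with LysC and trypsin, and run by diaPASEF LC-MS/MS, with values given as average log2 fragment/vehicle ratios by unpaired t-test on global-median-normalised Spectronaut quantities of proteins with ≥2 unique peptides.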

ATXN3 = ATXN3 (UniProt P54252)
How it was run: as §1

BAP1 = target: T2, BAP1 (UniProt Q92560)
T2 sequence (whole entry): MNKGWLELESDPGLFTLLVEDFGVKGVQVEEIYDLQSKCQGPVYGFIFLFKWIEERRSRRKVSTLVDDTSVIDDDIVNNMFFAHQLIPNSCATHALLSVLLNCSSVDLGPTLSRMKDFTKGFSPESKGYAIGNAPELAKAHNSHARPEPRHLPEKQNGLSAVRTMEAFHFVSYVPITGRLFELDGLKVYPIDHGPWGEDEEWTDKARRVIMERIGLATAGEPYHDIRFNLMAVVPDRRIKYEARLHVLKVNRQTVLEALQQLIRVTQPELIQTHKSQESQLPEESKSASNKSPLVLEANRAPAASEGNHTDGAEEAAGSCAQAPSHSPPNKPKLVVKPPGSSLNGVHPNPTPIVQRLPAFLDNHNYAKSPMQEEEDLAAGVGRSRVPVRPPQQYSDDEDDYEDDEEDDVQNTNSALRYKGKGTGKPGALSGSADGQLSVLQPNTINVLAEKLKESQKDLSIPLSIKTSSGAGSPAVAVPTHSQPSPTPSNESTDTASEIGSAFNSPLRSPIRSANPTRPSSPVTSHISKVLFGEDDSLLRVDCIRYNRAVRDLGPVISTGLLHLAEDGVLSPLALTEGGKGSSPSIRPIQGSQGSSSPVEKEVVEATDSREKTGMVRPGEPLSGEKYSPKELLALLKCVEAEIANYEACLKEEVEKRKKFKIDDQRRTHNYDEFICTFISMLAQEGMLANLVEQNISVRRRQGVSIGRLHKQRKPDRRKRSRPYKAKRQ
How it was run: as §1

EIF3F = EIF3F (UniProt O00303)
How it was run: as §1

EIF3H = EIF3H (UniProt O15372)
How it was run: as §1

FAM105A = target: T3, FAM105A (UniProt Q9NUU6)
T3 sequence (whole entry): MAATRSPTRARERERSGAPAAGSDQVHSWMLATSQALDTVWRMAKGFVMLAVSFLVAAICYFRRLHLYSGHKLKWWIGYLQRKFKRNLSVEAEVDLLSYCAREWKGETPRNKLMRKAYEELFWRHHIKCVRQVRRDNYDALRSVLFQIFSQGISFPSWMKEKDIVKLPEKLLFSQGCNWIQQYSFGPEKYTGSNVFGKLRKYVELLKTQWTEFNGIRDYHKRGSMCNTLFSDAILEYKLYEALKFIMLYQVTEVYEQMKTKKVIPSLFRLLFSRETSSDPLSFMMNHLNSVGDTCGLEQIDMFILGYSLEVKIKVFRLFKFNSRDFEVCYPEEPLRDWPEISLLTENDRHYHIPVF
How it was run: as §1

OTUB1 = OTUB1 (UniProt Q96FW1)
How it was run: as §1

OTUD4 = target: T4, OTUD4 (UniProt Q01804)
T4 sequence (whole entry): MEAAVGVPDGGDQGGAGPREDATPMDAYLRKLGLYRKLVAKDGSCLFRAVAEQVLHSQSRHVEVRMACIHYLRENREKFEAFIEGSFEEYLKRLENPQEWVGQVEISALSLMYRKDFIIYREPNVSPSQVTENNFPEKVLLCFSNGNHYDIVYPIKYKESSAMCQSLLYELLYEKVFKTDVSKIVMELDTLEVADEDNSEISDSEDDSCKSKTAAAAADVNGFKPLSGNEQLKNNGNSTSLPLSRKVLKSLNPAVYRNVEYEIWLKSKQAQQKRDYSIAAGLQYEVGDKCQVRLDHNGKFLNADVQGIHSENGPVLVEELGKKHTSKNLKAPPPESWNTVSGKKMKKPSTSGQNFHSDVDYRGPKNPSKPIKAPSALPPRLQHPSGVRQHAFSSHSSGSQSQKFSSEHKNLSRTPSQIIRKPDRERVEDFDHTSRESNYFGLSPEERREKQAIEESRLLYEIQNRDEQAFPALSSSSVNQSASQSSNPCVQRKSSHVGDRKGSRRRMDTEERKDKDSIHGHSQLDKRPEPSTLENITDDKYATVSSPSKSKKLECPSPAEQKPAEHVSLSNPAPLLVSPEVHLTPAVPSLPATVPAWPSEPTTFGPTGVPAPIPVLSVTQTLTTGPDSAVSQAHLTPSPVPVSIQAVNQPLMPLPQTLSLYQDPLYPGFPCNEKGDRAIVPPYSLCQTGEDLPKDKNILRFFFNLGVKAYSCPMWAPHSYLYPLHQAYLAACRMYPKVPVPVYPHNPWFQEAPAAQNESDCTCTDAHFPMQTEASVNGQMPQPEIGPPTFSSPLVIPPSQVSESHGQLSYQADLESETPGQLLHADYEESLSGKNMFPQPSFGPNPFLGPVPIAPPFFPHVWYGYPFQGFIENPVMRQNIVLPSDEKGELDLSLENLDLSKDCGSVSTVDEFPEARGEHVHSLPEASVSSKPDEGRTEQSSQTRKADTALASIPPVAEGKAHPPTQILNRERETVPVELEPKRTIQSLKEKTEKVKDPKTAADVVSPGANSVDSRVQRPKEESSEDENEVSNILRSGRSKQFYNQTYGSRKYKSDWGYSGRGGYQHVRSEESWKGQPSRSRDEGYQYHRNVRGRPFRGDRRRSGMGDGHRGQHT
How it was run: as §1

OTUD5 = target: T5, OTUD5 (UniProt Q96G74)
T5 sequence (whole entry): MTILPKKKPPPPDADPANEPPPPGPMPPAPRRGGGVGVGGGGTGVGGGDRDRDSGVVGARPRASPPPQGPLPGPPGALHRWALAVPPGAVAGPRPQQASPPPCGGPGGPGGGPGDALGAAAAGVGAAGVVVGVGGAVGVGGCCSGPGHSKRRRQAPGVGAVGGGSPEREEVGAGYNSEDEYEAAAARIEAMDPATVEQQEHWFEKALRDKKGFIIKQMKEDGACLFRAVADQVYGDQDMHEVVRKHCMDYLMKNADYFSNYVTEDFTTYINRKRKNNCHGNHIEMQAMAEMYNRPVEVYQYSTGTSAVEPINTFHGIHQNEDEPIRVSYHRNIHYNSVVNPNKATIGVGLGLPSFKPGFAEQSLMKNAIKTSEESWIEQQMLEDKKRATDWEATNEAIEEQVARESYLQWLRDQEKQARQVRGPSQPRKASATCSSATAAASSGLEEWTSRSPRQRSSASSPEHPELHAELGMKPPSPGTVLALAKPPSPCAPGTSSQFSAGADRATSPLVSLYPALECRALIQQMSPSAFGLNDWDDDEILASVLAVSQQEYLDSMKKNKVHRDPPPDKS
How it was run: as §1

ATXN3, sequence (P54252 whole entry): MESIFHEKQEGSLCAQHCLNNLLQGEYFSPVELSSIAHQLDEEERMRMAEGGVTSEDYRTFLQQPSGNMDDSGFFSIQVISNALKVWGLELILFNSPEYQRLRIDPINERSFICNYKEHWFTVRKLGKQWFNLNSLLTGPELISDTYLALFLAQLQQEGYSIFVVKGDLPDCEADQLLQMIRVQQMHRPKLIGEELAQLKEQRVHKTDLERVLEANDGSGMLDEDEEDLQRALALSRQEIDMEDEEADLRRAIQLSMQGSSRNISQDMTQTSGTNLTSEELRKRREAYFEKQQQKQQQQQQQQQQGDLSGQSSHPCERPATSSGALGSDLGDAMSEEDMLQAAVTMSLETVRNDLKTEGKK
OTUB1, sequence (Q96FW1 whole entry): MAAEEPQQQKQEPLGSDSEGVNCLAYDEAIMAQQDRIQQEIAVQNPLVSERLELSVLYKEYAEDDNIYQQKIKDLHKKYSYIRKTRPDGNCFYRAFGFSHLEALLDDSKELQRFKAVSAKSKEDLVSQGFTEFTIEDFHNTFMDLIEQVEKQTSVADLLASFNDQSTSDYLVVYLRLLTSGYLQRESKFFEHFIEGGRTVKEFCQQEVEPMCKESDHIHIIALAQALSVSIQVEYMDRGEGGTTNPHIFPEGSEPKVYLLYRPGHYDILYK
EIF3F, sequence (O00303 whole entry): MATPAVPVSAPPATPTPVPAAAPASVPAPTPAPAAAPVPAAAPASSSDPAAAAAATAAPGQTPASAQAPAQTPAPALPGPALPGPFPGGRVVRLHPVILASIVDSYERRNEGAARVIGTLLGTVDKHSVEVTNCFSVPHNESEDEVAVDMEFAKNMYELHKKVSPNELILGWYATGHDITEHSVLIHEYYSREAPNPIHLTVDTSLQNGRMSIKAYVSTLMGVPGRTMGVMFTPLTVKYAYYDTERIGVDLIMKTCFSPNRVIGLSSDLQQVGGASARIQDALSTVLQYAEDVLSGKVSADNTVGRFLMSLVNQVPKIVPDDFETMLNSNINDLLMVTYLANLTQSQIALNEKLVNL
EIF3H, sequence (O15372 whole entry): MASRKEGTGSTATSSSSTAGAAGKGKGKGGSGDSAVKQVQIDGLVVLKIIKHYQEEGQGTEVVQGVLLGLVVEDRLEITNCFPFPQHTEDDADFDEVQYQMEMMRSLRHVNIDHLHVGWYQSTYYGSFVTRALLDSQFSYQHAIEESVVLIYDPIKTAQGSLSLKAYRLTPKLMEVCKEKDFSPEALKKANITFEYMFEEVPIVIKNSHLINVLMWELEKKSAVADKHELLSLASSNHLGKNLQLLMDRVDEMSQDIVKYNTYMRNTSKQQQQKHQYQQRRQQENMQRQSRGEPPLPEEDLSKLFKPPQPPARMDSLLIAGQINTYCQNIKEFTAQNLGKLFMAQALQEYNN

## Cl.Cn1ncc2c1CCCC2NC(=O)CCl (centres undefined)
ALG13
  log2 ratio of Biotin-Ahx-Ub-VS probe labelling: 0.35
ATXN3
  log2 ratio of Biotin-Ahx-Ub-VS probe labelling: -0.16
BAP1
  log2 ratio of Biotin-Ahx-Ub-VS probe labelling: -0.894
EIF3F
  log2 ratio of Biotin-Ahx-Ub-VS probe labelling: -0.378
EIF3H
  log2 ratio of Biotin-Ahx-Ub-VS probe labelling: 0.457
FAM105A
  log2 ratio of Biotin-Ahx-Ub-VS probe labelling: 0.0219
OTUB1
  log2 ratio of Biotin-Ahx-Ub-VS probe labelling: -0.186
OTUD4
  log2 ratio of Biotin-Ahx-Ub-VS probe labelling: -1.75 (active)
OTUD5
  log2 ratio of Biotin-Ahx-Ub-VS probe labelling: -0.0276
